ASM inhibitor – Inhibitors of Secretory Acid Sphingomyelinase (S-ASM): qHTS | Sphingomyelin phosphodiesterase (Homo sapiens), P17405 | placental ASM, HMU-PC fluorogenic substrate, 60 min | Potency, µM (titrated, usually from 57.5 µM), usual class: inhibitors | 340,000 compounds, 0.006% hits | AID 504937, 2011
Target sequence (P17405 47-631 limits assumed): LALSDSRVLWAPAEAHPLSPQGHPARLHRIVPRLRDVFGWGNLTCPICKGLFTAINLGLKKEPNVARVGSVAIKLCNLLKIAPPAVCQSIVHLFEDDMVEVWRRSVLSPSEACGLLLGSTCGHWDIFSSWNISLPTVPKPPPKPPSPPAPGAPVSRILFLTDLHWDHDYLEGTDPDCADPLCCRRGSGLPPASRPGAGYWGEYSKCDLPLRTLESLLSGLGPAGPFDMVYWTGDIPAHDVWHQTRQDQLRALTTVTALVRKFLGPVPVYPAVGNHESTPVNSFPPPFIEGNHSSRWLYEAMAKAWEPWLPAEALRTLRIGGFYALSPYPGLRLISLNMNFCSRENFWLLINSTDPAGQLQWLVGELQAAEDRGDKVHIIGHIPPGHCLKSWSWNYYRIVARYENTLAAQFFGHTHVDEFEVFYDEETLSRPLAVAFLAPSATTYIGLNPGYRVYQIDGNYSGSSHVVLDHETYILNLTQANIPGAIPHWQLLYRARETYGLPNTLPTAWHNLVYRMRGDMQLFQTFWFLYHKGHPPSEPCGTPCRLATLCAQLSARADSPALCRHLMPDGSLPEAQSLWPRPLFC
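Fluorogenic HMU-PC substrate (9 uM final) is turned over by placental ASM in 60 min at 37 C after a 10 min compound preincubation. Reaction ended by alkaline stop (pH 10), with fluorescence read at 386/447 nm.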
DT40 TDP1 CPT – qHTS for Inhibitors of human tyrosyl-DNA phosphodiesterase 1 (TDP1): qHTS in cells in presence of CPT | chicken DT40 Tdp1-/-;hTDP1 cells + 20 nM CPT, ATP luminescence, 48 h | Potency, µM (doses to about 46.2 µM), most hits filed as inhibitors | 420,000 compounds, 12% hits | AID 686979, 2013; also: nearly all actives have a fitted effect of over 55% in size
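Cell growth measured by CellTiter-Glo luminescence after a minimum 48 h, 37 C compound exposure with 20 nM CPT in Tdp1-knockout DT40 cells stably expressing hTDP1, seeded 400/well; qHTS titration format.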
IL1B secr inh – qHTS for Inhibitors of Inflammasome Signaling: IL-1-beta AlphaLISA Primary Screen; THP-1 LPS/ATP IL-1B secretion, AlphaLISA, 16 h; hits give low values; activity change, % at 57.5 µM; 360,000 compounds, 4.7% hits; in the data active = activity change below about -50%; inconclusive = mostly about -30% to -49%
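Secreted IL-1B measured by AlphaLISA bead assay after 16 h compound exposure of THP-1 cells; compounds (final up to 57.5 uM) added 1 h before LPS (250 ng/mL) and ATP (1.25 mM) stimulation; lower signal means less secretion.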
HepG2 viability – qHTS for Inhibitors of TGF-b: Cytotox Counterscreen | HepG2 CAGA-GFP viability, ATP luminescence, 18 h | Potency, µM (highest dose often 46.1 µM), hits mostly cytotoxic | 410,000 compounds, 0.76% hits
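HepG2 CAGA-GFP cells (1000/well, DMEM with 1% FBS) received compound, then TGF-beta at 500 pg/mL final, and were incubated 18 hours at 37 degrees C. Viability was read by CellTiter-Glo luminescence. Media-only wells were set as complete cell-killing and DMSO as no toxicity.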
TDP1 cell noCPT – qHTS for Inhibitors of human tyrosyl-DNA phosphodiesterase 1 (TDP1): qHTS in cells in absence of CPT. DT40 Tdp1-/- hTDP1 cells, no CPT, ATP luminescence, 48 h. 420,000 compounds, 15% hits. Potency, µM (series often up to 46.2 µM), usual class: inhibitors; also: nearly all actives have a fitted effect of over 55% in size
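Cells were dispensed at 400 per well, compounds added by pin tool, plates incubated ≥48 hr at 37 °C, then CellTiter-Glo added for 30 min at room temperature before luminescence reading. Line: DT40 Tdp1-/- complemented with hTDP1; camptothecin omitted.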
TGFb inhibitor – qHTS for Inhibitors of TGF-b; HepG2 CAGA-GFP TGF-b/SMAD3 reporter, GFP fluorescence, 18 h; TGF-beta stimulated, 500 pg/mL final; Potency, µM (series often up to 46.1 µM), most hits filed as inhibitors; 410,000 compounds, 1.2% hits; also: nearly all actives have a fitted effect of over 65% in size
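Inhibition was scored as loss of TGF-beta-induced (500 pg/mL final, 18 hours, 37 degrees C) GFP in HEPG2 cells carrying a CAGA-GFP reporter, in DMEM with 1% FBS. Well GFP was summed per cell; Activity was normalised to unstimulated and stimulated DMSO wells, then concentration-response fitting.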
Large screens that a line does not name were inactive. Rows were chosen to be rich in hits. Some 19% of all compounds tested hit in one or more screens of this group. Unless noted, calls follow the shape of the dose curve; as a rule, active = well fitted curve in the direction sought with a large enough effect; inconclusive = small, poorly fitted or top-dose-only effect, or another doubt; inactive = no such curve, though single readings can be large; an effect the other way counts as inactive or inconclusive.

O=C(NCCCN1CCCC1)[C@H](CSCc1ccccc1)N1Cc2ccccc2C1=O	DT40 TDP1 CPT inconclusive, TDP1 cell noCPT 29µM
Cc1ccc(S(=O)(=O)N2CCC(C(=O)NCCCN3CCCC3=O)CC2)cc1C	none (no result: ASM inhibitor)
Cc1cc(C(=O)NC2CCCC(C)C2C)c2ccccc2n1 (stereo not given)	DT40 TDP1 CPT inconclusive, TDP1 cell noCPT inconclusive
CCOc1ccc(-c2nc3c(c(SCC(=O)N4CCCCC4)n2)Cc2cc(C)ccc2O3)cc1	DT40 TDP1 CPT inconclusive, TDP1 cell noCPT inconclusive (no result: ASM inhibitor, IL1B secr inh)
Cc1ccc(C2=Nc3ccc(Br)cc3C(c3ccncc3)=NN2)cc1	DT40 TDP1 CPT inconclusive, IL1B secr inh -149
Cc1ccc(C2c3[nH]c4ccccc4c3C[C@H]3C(=O)N(c4ccccc4C(=O)NCCCN4CCOCC4)C(=O)N23)cc1 (stereo not given in full)	DT40 TDP1 CPT 12µM, TDP1 cell noCPT inconclusive, TGFb inhibitor inconclusive
Cn1c(=O)c2c(nc(CN3CCN(C(=O)c4ccco4)CC3)n2CCCc2ccccc2)n(C)c1=O	DT40 TDP1 CPT inconclusive, TDP1 cell noCPT 21µM
O=C(NC(C(=O)N/N=C/c1c2ccccc2cc2ccccc12)c1n[nH]c(=O)c2ccccc12)c1ccccc1 (stereo not given)	DT40 TDP1 CPT 8.2µM, IL1B secr inh inconclusive, TDP1 cell noCPT 10µM, TGFb inhibitor inconclusive
O=C(NCc1ccccc1)C(=O)NCC1OCCN1S(=O)(=O)c1ccc2c(c1)OCCO2 (stereo not given)	DT40 TDP1 CPT inconclusive
CCN(CC)CCN(Cc1cc2cc3c(cc2[nH]c1=O)OCO3)C(=S)NCc1ccco1	DT40 TDP1 CPT inconclusive, IL1B secr inh -63.4, TDP1 cell noCPT inconclusive
CC(C)(C)c1ccc(COC(=O)Nc2ccc(F)cc2)cc1	none
COc1ccc(CCc2ccnc3ccccc23)cc1	DT40 TDP1 CPT inconclusive, IL1B secr inh -62, TDP1 cell noCPT 21µM
CCOC(=O)c1c(S(=O)(=O)NCC(=O)N2CCN(c3ccccc3)CC2)c(C)n(C)c1C	IL1B secr inh inconclusive
CCOc1ccc(-c2nn(-c3ccccc3)cc2C2NC(=O)NC(C)=C2C(=O)OC(C)C)cc1 (stereo not given)	DT40 TDP1 CPT inconclusive, TDP1 cell noCPT inconclusive, TGFb inhibitor inconclusive (no result: ASM inhibitor, IL1B secr inh)
CC(=O)SC[C@@H](C)C(=O)N1CCC[C@H]1C(=O)N[C@@H](Cc1ccccc1)C(=O)O	none (no result: ASM inhibitor, IL1B secr inh, HepG2 viability, TGFb inhibitor)
CC/C=C1/N=C2C(=O)N(C)C(=O)N=C2N(C)N1	DT40 TDP1 CPT 0.089µM, TDP1 cell noCPT inconclusive, TGFb inhibitor inconclusive (no result: ASM inhibitor, IL1B secr inh)
COc1ccc(-c2cc(C(=O)N3CCN(c4ncccn4)CC3)c3ccccc3n2)cc1	DT40 TDP1 CPT inconclusive, TDP1 cell noCPT inconclusive
Cc1ccc(NC(=O)CN(C)C(=O)c2ccc(Sc3nncn3C)c([N+](=O)[O-])c2)cc1	none
COc1cc(CNc2ncnc3c2[nH]c2ccc(C)cc23)cc(OC)c1	DT40 TDP1 CPT inconclusive, IL1B secr inh inconclusive, TDP1 cell noCPT 20.6µM, TGFb inhibitor inconclusive
CC(C)CC1C(=O)N(Cc2cn(CCC3OCCCO3)nn2)CCS(=O)(=O)N1Cc1ccc(-c2cccc(N(C)C)c2)cc1 (stereo not given)	none (no result: ASM inhibitor)
Cc1cccc(NC(=O)CSc2nc3c([nH]c4ccccc43)c(=O)n2C)c1	DT40 TDP1 CPT 8.2µM, TDP1 cell noCPT 12µM, TGFb inhibitor inconclusive
CN(Cc1ccccc1F)C(=O)c1ccc(NC(=O)CC2SC(N3CCCCC3)=NC2=O)cc1 (stereo not given)	DT40 TDP1 CPT inconclusive
Cc1cccc(-n2c(C)cc(C(=O)C(=O)Nc3nncs3)c2C)c1	none (no result: ASM inhibitor, IL1B secr inh)
O=[N+]([O-])c1ccc(Sc2ccncn2)c([N+](=O)[O-])c1	DT40 TDP1 CPT 1µM, IL1B secr inh -80, HepG2 viability 10µM, TDP1 cell noCPT 0.65µM, TGFb inhibitor 11µM (no result: ASM inhibitor)
CCn1c(C)nc2cc(C(=O)NNC(=S)NC(=O)c3ccccc3)ccc21	DT40 TDP1 CPT inconclusive, TDP1 cell noCPT 23µM
